Calls of active or inactive are those of the source.
Tests used:
[1] = optical density shifts of acrAB sulA E. coli – strain DRC41, OD650, 48 h, E. coli filamentation inducer project, primary screen (AID 1152); conditions: higher = more signal, called active from +8 up or from −8 down;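 also: E. coli MC1000 strain DRC41 lacking acrAB efflux pump and sulA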
[2] = probe aLefty1 binding on compound microarray – biochemical, small-molecule microarray, 635/667 nm fluorescence, primary screen (AID 1153); conditions: higher = more signal;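 also: score merges spot fluorescence with signal-to-noise ratio from the scanned slide images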
[3] = plasmodial surface anion channel blockers, osmotic lysis – cell-based, P. falciparum Indochina, OD700, 1 h, primary screen (AID 1154); conditions: P. falciparum Indochina infected RBC osmotic lysis, higher = more signal, called active from +8 up or from −8 down
[4] = plasmodial surface anion channel blockers, osmotic lysis – cell-based, P. falciparum Indochina, OD700, 2 h, primary screen (AID 1155);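 also: lysis reports solute entry through the parasite surface anion channel PSAC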; conditions: P. falciparum Indochina infected erythrocytes, higher = more signal, called active from +8 up or from −8 down
[5] = changes in parasitized red cell lysis, either direction – P. falciparum Indochina, OD700, 3 h, PSAC antagonist project, primary screen (AID 1156); conditions: P. falciparum-infected erythrocytes, osmotic lysis, higher = more signal, called active from +8 up or from −8 down
[6] = plasmodial surface anion channel blockers, osmotic lysis – cell-based, P. falciparum Indochina, OD700, 18 h, primary screen (AID 1157); conditions: P. falciparum Indochina infected erythrocytes, osmotic lysis OD700, 18 h; higher = more signal, called active from +8 up or from −8 down
[7] = S6 kinase pathway phospho-S6 level changes – cell-based, A549, cytoblot, luminescence, serum-stimulated, primary screen (AID 1158); conditions: 5 h, higher = more signal;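 also: serum-stimulated A549 lung adenocarcinoma cells; signal is phosphorylated S6 detected by cytoblot immunostaining with HRP secondary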
[8] = target: NADPH oxidase 2 (Homo sapiens) (UniProt P04839); assay: compounds shifting NOX2 Amplex Red fluorescence – cell-based, HEK293-NOX2, PMA-stimulated, NOX inhibitor project, primary screen (AID 1159); conditions: 45 min, higher = more signal, called active from +8 up or from −8 down; also: test concentration not given here
Chain of NADPH oxidase 2 (Homo sapiens) (P04839 whole entry, looked up): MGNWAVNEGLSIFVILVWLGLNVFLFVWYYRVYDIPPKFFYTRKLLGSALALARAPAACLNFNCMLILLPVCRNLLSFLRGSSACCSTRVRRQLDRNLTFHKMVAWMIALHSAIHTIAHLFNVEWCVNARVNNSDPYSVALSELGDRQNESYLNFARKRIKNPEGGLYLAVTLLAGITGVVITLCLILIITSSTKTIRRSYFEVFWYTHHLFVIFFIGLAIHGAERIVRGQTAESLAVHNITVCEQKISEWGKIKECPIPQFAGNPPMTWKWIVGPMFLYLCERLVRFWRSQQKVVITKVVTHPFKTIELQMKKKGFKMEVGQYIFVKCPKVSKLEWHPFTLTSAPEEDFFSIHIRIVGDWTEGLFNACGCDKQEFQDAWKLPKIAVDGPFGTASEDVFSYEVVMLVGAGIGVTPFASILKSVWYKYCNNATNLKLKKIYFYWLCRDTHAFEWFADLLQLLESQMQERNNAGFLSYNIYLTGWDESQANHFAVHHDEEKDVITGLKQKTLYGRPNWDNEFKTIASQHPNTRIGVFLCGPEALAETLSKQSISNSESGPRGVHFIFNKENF

[9] = target: NADPH oxidase 4 (Homo sapiens) (UniProt Q9NPH5); assay: compounds shifting NOX4 Amplex Red fluorescence – cell-based, HEK293-NOX4, tetracycline-induced, NOX inhibitor project, primary screen (AID 1160); conditions: HEK293-NOX4, Amplex Red H2O2 fluorescence, 45 min; higher = more signal, called active from +8 up or from −8 down
Chain of NADPH oxidase 4 (Homo sapiens) (Q9NPH5 whole entry, looked up): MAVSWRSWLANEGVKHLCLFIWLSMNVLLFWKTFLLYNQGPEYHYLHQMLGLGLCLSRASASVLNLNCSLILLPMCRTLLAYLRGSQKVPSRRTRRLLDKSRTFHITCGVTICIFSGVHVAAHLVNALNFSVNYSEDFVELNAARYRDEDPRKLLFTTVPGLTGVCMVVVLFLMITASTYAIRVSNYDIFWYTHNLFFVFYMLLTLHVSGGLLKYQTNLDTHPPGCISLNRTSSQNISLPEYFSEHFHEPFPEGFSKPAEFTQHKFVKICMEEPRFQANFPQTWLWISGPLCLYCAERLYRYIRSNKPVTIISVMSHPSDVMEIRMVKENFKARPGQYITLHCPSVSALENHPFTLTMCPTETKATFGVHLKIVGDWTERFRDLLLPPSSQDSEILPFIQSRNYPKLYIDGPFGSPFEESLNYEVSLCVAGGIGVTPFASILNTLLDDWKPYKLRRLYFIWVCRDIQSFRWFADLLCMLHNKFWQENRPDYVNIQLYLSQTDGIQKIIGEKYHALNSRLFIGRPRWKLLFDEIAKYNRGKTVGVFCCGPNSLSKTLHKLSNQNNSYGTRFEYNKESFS

[10] = target: NADPH oxidase 5 (Homo sapiens) (UniProt Q96PH1); assay: compounds shifting NOX5 Amplex Red fluorescence – cell-based, HEK293-NOX5, NOX inhibitor project, primary screen (AID 1161); conditions: HEK293-NOX5, ionomycin, 45 min, higher = more signal
Chain of NADPH oxidase 5 (Homo sapiens) (Q96PH1 whole entry, looked up): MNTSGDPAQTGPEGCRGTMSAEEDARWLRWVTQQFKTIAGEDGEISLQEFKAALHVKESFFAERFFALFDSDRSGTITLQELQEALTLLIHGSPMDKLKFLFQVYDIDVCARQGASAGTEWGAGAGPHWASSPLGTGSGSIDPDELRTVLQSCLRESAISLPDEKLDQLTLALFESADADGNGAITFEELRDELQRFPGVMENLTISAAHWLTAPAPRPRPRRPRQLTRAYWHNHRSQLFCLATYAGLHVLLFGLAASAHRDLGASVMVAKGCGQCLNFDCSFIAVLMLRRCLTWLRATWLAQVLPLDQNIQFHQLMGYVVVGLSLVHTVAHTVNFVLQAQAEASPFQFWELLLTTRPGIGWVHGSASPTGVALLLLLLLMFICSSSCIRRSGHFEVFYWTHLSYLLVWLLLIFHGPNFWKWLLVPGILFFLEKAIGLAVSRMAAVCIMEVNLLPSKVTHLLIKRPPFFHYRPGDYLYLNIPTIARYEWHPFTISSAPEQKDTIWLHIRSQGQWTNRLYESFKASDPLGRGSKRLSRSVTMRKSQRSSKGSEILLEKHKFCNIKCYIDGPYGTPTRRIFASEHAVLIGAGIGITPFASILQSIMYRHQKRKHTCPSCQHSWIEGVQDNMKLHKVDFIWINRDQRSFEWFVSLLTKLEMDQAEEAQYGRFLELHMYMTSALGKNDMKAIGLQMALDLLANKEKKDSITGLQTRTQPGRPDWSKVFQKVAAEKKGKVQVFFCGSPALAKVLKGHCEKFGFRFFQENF

[11] = compound effects on lung adenocarcinoma cell viability – A549, calcein-AM fluorescence, 48 h, basal, profiling panel (AID 1162); conditions: higher = more signal; also: test concentration not given here
[12] = compound effects on differentiated 3T3-L1 adipocyte viability – cell-based, 3T3-L1 adipocytes, calcein-AM fluorescence, 48 h, basal, profiling panel (AID 1163); conditions: 3T3-L1 adipocytes viability, higher = more signal; also: test concentration not given here
[13] = compound effects on hepatocellular carcinoma cell viability – HepG2, calcein-AM fluorescence, 48 h, basal, profiling panel (AID 1164); conditions: higher = more signal; also: test concentration not given here
[14] = compound effects on multiple myeloma cell viability – MM1S, calcein-AM fluorescence, 48 h, basal, profiling panel (AID 1165); conditions: higher = more signal; also: test concentration not given here
[15] = calcein-AM signal in unstimulated myeloma cells – cell-based, calcein-AM fluorescence, 48 h, PK04 Diversity Set, profiling panel (AID 1166); conditions: RPMI8226 myeloma viability, higher = more signal;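 also: cells grown under basal conditions without added stimulus; test concentration not given here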
[16] = JC-1 mitochondrial signal, unstimulated HepG2 cells – cell-based, JC-1 fluorescence, 24 h, 100 nL compound, profiling panel (AID 1167); conditions: HepG2 mitochondrial potential, higher = more signal; also: test concentration not given here
[17] = JC-1 mitochondrial signal, unstimulated adipocytes – cell-based, JC-1 fluorescence, 3T3-L1 adipocytes, 24 h, 100 nL compound, profiling panel (AID 1168); conditions: JC-1 mitochondrial fluorescence, higher = more signal, called active from +8 up or from −8 down; also: test concentration not given here
[18] = JC-1 mitochondrial signal, unstimulated myeloma cells – cell-based, JC-1 fluorescence, RPMI8226, 24 h, 100 nL compound, profiling panel (AID 1169); conditions: JC-1 mitochondrial potential fluorescence, higher = more signal; also: test concentration not given here
[19] = JC-1 mitochondrial signal, unstimulated MM1S myeloma – cell-based, JC-1 fluorescence, 24 h, 100 nL compound, profiling panel (AID 1170); conditions: MM1S mitochondrial potential, higher = more signal; also: test concentration not given here
[20] = resazurin metabolic signal in A549 cells – cell-based, resazurin fluorescence, 24 h, PK04 Diversity Set, profiling panel (AID 1171); conditions: A549 viability, higher = more signal, called active from +8 up or from −8 down; also: test concentration not given here

Row | Compound | z-score [1] | composite z-score [2] | z-score [3] | z-score [4] | z-score [5] | z-score [6] | z-score [7] | z-score [8] | z-score [9] | z-score [10] | z-score [11] | z-score [12] | z-score [13] | z-score [14] | z-score [15] | z-score [16] | z-score [17] | z-score [18] | z-score [19] | z-score [20]
1 | C=C(C)C1CCC(C(O)C2C=CC3C(=O)N(C)C(=O)C3N2Nc2cc(OC)c(OC)c(OC)c2)CC1 (stereo not given) | -1.67 (inactive) | 0.361 | 0.541 (inactive) | 0.61 (inactive) | -0.256 (inactive) | 0.901 (inactive) | -0.681 | -1.86 (inactive) | -2.78 (inactive) | -2.92 | -1.13 | -1 | -0.273 | -0.989 | -0.0317 | -0.648 | -0.696 (inactive) | -0.354 | -0.549 | -0.404 (inactive)
2 | COCCOC(=O)N1C(=O)[C@@]2(c3cc(C#CCCO)ccc31)[C@H](C(=O)N1CCCCCCC1)[C@H]1C(=O)O[C@H](c3ccccc3)[C@H](c3ccccc3)N1[C@@H]2c1ccccc1OCCO | -0.82 (inactive) | 2.52 | 0.56 (inactive) | 0.654 (inactive) | 0.0531 (inactive) | 0.336 (inactive) | -0.319 | 1.96 (inactive) | 0.843 (inactive) | 1.73 | 0.862 | 1.45 | 0.566 | -2.12 | -1.62 | -0.292 | -0.0643 (inactive) | -0.815 | -0.513 | 1 (inactive)
3 | CCOC(=O)C1=CC[C@@H](c2ccccc2)N(S(=O)(=O)c2ccc(C)cc2)[C@H]1c1cccc(OC)c1 | -0.999 (inactive) | 0.535 | 0.792 (inactive) | 0.779 (inactive) | -0.422 (inactive) | 0.385 (inactive) | -0.245 | 0.537 (inactive) | 0.489 (inactive) | 0.732 | -0.716 | -1.41 | -0.0906 | -0.247 | -0.907 | 2.94 | -0.293 (inactive) | 0.505 | -1.35 | 0.776 (inactive)
4 | COC(=O)C1N=C(c2ccc(OCCCO)cc2)N(c2ccccc2)O1 (stereo not given) | 0.336 (inactive) | 0.103 | 24.9 (active) | 7.38 (inactive) | 1.02 (inactive) | 1.04 (inactive) | 0.417 | 0.943 (inactive) | 0.392 (inactive) | -0.0493 | 0.893 | 1.16 | 0.634 | -0.943 | 0.5 | 0.684 | -0.407 (inactive) | -0.44 | 0.042 | 0.953 (inactive)
5 | CN1C=C(C(=O)OCCS(C)(=O)=O)C(C(=O)OCCS(C)(=O)=O)=CC(c2ccc(CO)cc2)=CC1c1cccs1 (stereo not given) | 0.248 (inactive) | 0.391 | 9.6 (active) | 1.64 (inactive) | 0.298 (inactive) | 0.969 (inactive) | 0.0225 | -0.937 (inactive) | -0.558 (inactive) | -1.98 | 0.574 | -0.72 | 0.977 | -1.43 | -1.1 | -0.963 | -0.345 (inactive) | -0.627 | 0.0752 | 0.458 (inactive)
6 | COCCOC(=O)N1C(=O)[C@@]2(c3cc(C#CC4=CCCCC4)ccc31)[C@H](C(=O)N1CCCCCCC1)[C@H]1C(=O)O[C@H](c3ccccc3)[C@H](c3ccccc3)N1[C@@H]2c1ccc(OCCO)cc1 | -1.1 (inactive) | 1.88 | 4.58 (inactive) | 1.19 (inactive) | -0.26 (inactive) | 0.481 (inactive) | 0.118 | 0.983 (inactive) | 0.567 (inactive) | -0.934 | 0.382 | 1.74 | -0.214 | -0.774 | -0.779 | 0.225 | -3.07 (inactive) | -0.674 | -1.14 | -0.223 (inactive)
7 | COCCCNC(=O)[C@@]1(Sc2ccc(C)cc2)CC(=O)N(C(C)C)[C@@H]1c1ccc(CO)cc1I | -0.158 (inactive) | 0.0445 | 6.72 (inactive) | -0.602 (inactive) | 0.349 (inactive) | -1.49 (inactive) | 1.61 | 1.77 (inactive) | -1.47 (inactive) | -0.854 | 0.781 | 1.74 | -1.16 | -2.2 | -2.38 | 0.544 | -0.0068 (inactive) | -0.205 | -2.75 | 0.534 (inactive)
8 | C=C[C@H](C)[C@H](OC(=O)Nc1ccc(OC)cc1)c1ccc(OCCO)cc1 | 0.566 (inactive) | 0.126 | 12.4 (active) | 1.76 (inactive) | 0.193 (inactive) | 0.746 (inactive) | -0.196 | -0.288 (inactive) | 0.436 (inactive) | -2.19 | 0.366 | -0.402 | 0.692 | -0.412 | -1.83 | -0.569 | 0.627 (inactive) | -0.0376 | 0.873 | -0.262 (inactive)
9 | CCCCCN1CC=CC23O[C@@H]4/C=C\CCC(C)OC(=O)C4[C@H]2C(=O)N(CCCCCCO)[C@@H]3C1=O (stereo not given in full) | 1.6 (inactive) | 0.0378 | 1.25 (inactive) | 0.971 (inactive) | 0.26 (inactive) | 0.967 (inactive) | 2.19 | 1.25 (inactive) | 0.0532 (inactive) | 1.74 | 0.29 | 0.644 | 0.822 | 1.6 | 0.656 | 0.589 | 0.785 (inactive) | -0.141 | -0.459 | 0.944 (inactive)

— PubChem BioAssay
